Reference: PubChem BioAssay AID1159580 (chemical genetic matrix, 2015)
Where “and” joins values, the source holds several entries; their conditions need not be identical. Equal entries are not always repeated. Among all 5,500 compounds or so, about 2,000 (36%) were called active. Roughly 18% stayed inconclusive and do not appear here. Cut-off read from the data, not from the text of the source: active = normalized growth mostly below about 0.91 (no sharp cut-off); inconclusive = no clear call, values can overlap the other calls; inactive = mostly above about 0.92. Some of the results follow.

Experiment: chemical genetic growth profiling, strain panel (AID 1159580);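 note: tested at 20 µM; growth read once vehicle control cultures reached saturation at 30 °C; 1 = growth at the plate median or of vehicle wells; lower values mean less growth of the strain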
Conditions: S. cerevisiae deletion strains, growth OD

Measured: normalized growth

CC(CCC(=O)O)[C@H]1CCC2C3CC[C@@H]4C[C@H](O)CC[C@]4(C)C3C[C@H](O)[C@@]21C (some centres not stated)
inactive: locus YAL013W, strain DEP1, active compounds read low 1.01 | locus YAL021C, strain ccr4, active compounds read low 1.02 | locus YAL026C, strain drs2, active compounds read low 0.98 | locus YAL030W, strain snc1, active compounds read low 1.01 | locus YBL061C, strain skt5, active compounds read low 0.983 | locus YBR009C, strain hhf1, active compounds read low 1.03 | locus YBR021W, strain FUR4, active compounds read low 1.04 | locus YBR023C, strain chs3, active compounds read low 0.962 | locus YBR171W, strain sec66, active compounds read low 0.989 | locus YBR229C, strain ROT2, active compounds read low 0.987 | locus YBR231C, strain swc5, active compounds read low 1.02 | locus YBR279W, strain paf1, active compounds read low 0.99 | locus YCL011C, strain gbp2, active compounds read low 0.974 | locus YCL016C, strain dcc1, active compounds read low 0.948 | locus YCL029C, strain bik1, active compounds read low 0.977 | locus YCL069W, strain vba3, active compounds read low 0.972 | locus YCR088W, strain abp1, active compounds read low 0.997 | locus YDL005C, strain med2, active compounds read low 0.987 | locus YDL035C, strain GPR1, active compounds read low 0.998 | locus YDL040C, strain nat1, active compounds read low 0.993 | locus YDL074C, strain BRE1, active compounds read low 1 | locus YDL101C, strain DUN1, active compounds read low 1.01 | locus YDL185W, strain tfp1, active compounds read low 1.02 | locus YDL192W, strain arf1, active compounds read low 1 | locus YDR001C, strain nth1, active compounds read low 0.984 | locus YDR069C, strain doa4, active compounds read low 1.01 | locus YDR101C, strain arx1, active compounds read low 1.01 | locus YDR137W, strain rgp1, active compounds read low 0.894 | locus YDR150W, strain NUM1, active compounds read low 1.01 | locus YDR159W, strain sac3, active compounds read low 0.963 | locus YDR162C, strain NBP2, active compounds read low 0.998 | locus YDR195W, strain ref2 1.01 | locus YDR297W, strain sur2, active compounds read low 1 | locus YDR318W, strain mcm21, active compounds read low 0.981 | locus YDR334W, strain swr1, active compounds read low 0.98 | locus YDR335W, strain msn5, active compounds read low 0.982 | locus YDR388W, active compounds read low 0.996 | locus YDR392W, strain spt3, active compounds read low 0.884 | locus YDR502C, strain sam2, active compounds read low 1.02 | locus YEL003W, strain gim4, active compounds read low 1.03 | locus YEL037C, strain rad23, active compounds read low 0.979 | locus YEL061C, strain CIN8 (second series), active compounds read low 1.01 | locus YEL061C, strain CIN8, active compounds read low 1.01 | locus YER015W, strain faa2, active compounds read low 1 | locus YER016W, strain bim1, active compounds read low 0.975 | locus YER110C, active compounds read low 0.982 | locus YER111C, strain swi4, active compounds read low 1 | locus YER155C, strain BEM2 (second series), active compounds read low 1.06 | locus YER155C, strain BEM2, active compounds read low 1.03 | locus YER167W, strain BCK2, active compounds read low 1.01 | locus YFR010W, strain ubp6, active compounds read low 1.02 | locus YGL078C, strain dbp3, active compounds read low 1.02 | locus YGL086W, strain mad1, active compounds read low 1.02 | locus YGL167C, strain pmr1, active compounds read low 0.999 | locus YGL173C, strain kem1, active compounds read low 0.992 | locus YGL227W, strain vid30, active compounds read low 1.01 | locus YGL240W, strain doc1, active compounds read low 1.01 | locus YGL248W, strain PDE1, active compounds read low 1.03 | locus YGL253W, strain hxk2, active compounds read low 0.955 | locus YGR078C, strain PAC10, active compounds read low 1.08 | locus YGR135W, strain pre9, active compounds read low 1.04 | locus YHR013C, strain ard1, active compounds read low 0.948 | locus YHR027C, strain rpn1, active compounds read low 1 | locus YHR030C, strain SLT2, active compounds read low 1.01 and 1.04 | locus YHR079C, strain IRE1 (second series), active compounds read low 0.981 | locus YHR079C, strain IRE1, active compounds read low 1.05 | locus YHR094C, strain hxt1, active compounds read low 0.991 | locus YHR129C, strain ARP1, active compounds read low 1.02 | locus YHR142W, strain chs7, active compounds read low 0.926 | locus YHR200W, strain rpn10, active compounds read low 1.02 | locus YIL066C, strain RNR3, active compounds read low 0.999 | locus YIL073C, strain SPO22, active compounds read low 1.06 | locus YIL125W, strain kgd1, active compounds read low 0.988 | locus YIR030C, strain dcg1, active compounds read low 1.01 | locus YJL092W, strain hpr5, active compounds read low 0.999 | locus YJL095W, strain BCK1 (second series), active compounds read low 0.991 | locus YJL095W, strain BCK1, active compounds read low 1.04 | locus YJL115W, strain asf1, active compounds read low 0.986 | locus YJL129C, strain trk1, active compounds read low 0.959 | locus YJL134W, strain LCB3, active compounds read low 1.01 | locus YJL154C, strain vps35, active compounds read low 1.01 | locus YJL164C, strain tpk1, active compounds read low 1 | locus YJL166W, strain qcr8, active compounds read low 1.02 | locus YJL168C, strain set2, active compounds read low 0.98 | locus YJL187C, strain SWE1 (second series), active compounds read low 1.04 | locus YJR043C, strain POL32, active compounds read low 1.01 | locus YJR066W, strain TOR1, active compounds read low 0.99 | locus YKL009W, strain mrt4, active compounds read low 0.942 | locus YKL068W, active compounds read low 0.989 | locus YKL085W, strain MDH1 (second series), active compounds read low 0.975 | locus YKL085W, strain MDH1, active compounds read low 0.975 | locus YKL160W, strain elf1, active compounds read low 0.937 | locus YKR001C, strain vps1, active compounds read low 1.01 | locus YKR026C, strain gcn3, active compounds read low 1 | locus YKR091W, strain srl3, active compounds read low 0.988 | locus YLL001W, strain dnm1, active compounds read low 1.01 | locus YLL026W, active compounds read low 1 | locus YLL041C, strain sdh2, active compounds read low 0.994 | locus YLR027C, strain aat2, active compounds read low 0.991 | locus YLR039C, strain RIC1, active compounds read low 0.941 | locus YLR058C, strain SHM2, active compounds read low 1.01 | locus YLR102C, strain apc9, active compounds read low 0.987 | locus YLR113W, strain HOG1, active compounds read low 0.951 | locus YLR221C, strain rsa3, active compounds read low 1.03 | locus YLR258W, strain gsy2, active compounds read low 0.963 | locus YLR262C, strain YPT6 (second series), active compounds read low 0.935 | locus YLR262C, strain YPT6, active compounds read low 0.925 | locus YLR268W, strain sec22, active compounds read low 0.989 | locus YLR320W, strain mms22, active compounds read low 0.998 | locus YLR330W, strain CHS5, active compounds read low 1.01 | locus YLR342W, strain FKS1 (second series), active compounds read low 0.983 | locus YLR342W, strain FKS1, active compounds read low 0.987 | locus YLR357W, strain rsc2, active compounds read low 1.01 | locus YLR370C, strain arc18, active compounds read low 0.972 | locus YLR371W, strain rom2, active compounds read low 0.985 | locus YLR384C, strain iki3, active compounds read low 0.992 | locus YLR418C, strain cdc73, active compounds read low 1.03 | locus YML016C, strain PPZ1, active compounds read low 1.01 | locus YML032C, strain rad52, active compounds read low 1.01 | locus YML120C, strain ndi1, active compounds read low 1.01 | locus YML124C, strain tub3, active compounds read low 1.01 | locus YMR058W, strain fet3, active compounds read low 1 | locus YMR078C, strain ctf18, active compounds read low 0.981 | locus YMR125W, strain sto1, active compounds read low 0.995 | locus YMR129W, active compounds read low 0.98 | locus YMR205C, strain PFK2, active compounds read low 0.969 | locus YMR223W, strain ubp8, active compounds read low 1.02 | locus YMR231W, strain pep5, active compounds read low 0.99 | locus YMR307W, strain GAS1, active compounds read low 1.03 | locus YNL067W, strain RPL9B, active compounds read low 1.03 | locus YNL071W, strain lat1, active compounds read low 0.99 | locus YNL153C, strain GIM3, active compounds read low 1.03 | locus YNL183C, strain NPR1, active compounds read low 1 | locus YNL209W, strain ssb2, active compounds read low 0.994 | locus YNL233W, strain BNI4, active compounds read low 1.03 | locus YNL248C, strain rpa49, active compounds read low 0.965 | locus YNL250W, strain rad50, active compounds read low 1.01 | locus YNL271C, strain bni1, active compounds read low 0.974 | locus YNL298W, strain CLA4, active compounds read low 0.98 | locus YNL307C, strain MCK1, active compounds read low 0.993 | locus YNL322C, strain KRE1 (second series), active compounds read low 1 | locus YNL322C, strain KRE1, active compounds read low 1.01 | locus YNR049C, strain mso1, active compounds read low 0.988 | locus YNR052C, strain pop2, active compounds read low 1.03 | locus YOL006C, strain TOP1, active compounds read low 1.05 | locus YOL012C, strain htz1 1.39 | locus YOL147C, strain pex11, active compounds read low 1 | locus YOR001W, strain rrp6, active compounds read low 1.03 | locus YOR061W, strain CKA2, active compounds read low 1 | locus YOR069W, strain VPS5, active compounds read low 1 | locus YOR070C, strain gyp1, active compounds read low 1 | locus YOR080W, strain dia2, active compounds read low 0.986 | locus YOR083W, strain WHI5, active compounds read low 0.927 | locus YOR106W, strain vam3, active compounds read low 0.953 | locus YOR136W, strain idh2, active compounds read low 1.02 | locus YOR144C, strain elg1, active compounds read low 0.987 | locus YOR184W, strain ser1, active compounds read low 0.994 | locus YOR231W, strain MKK1, active compounds read low 1.03 | locus YOR265W, strain rbl2, active compounds read low 0.997 | locus YOR270C, strain vph1, active compounds read low 0.942 | locus YOR290C, strain snf2, active compounds read low 0.952 | locus YOR316C, strain cot1, active compounds read low 0.995 | locus YPL051W, strain arl3, active compounds read low 0.958 | locus YPL078C, strain atp4, active compounds read low 0.952 | locus YPL106C, strain sse1, active compounds read low 0.985 | locus YPL240C, strain hsp82, active compounds read low 0.99 | locus YPL256C, strain CLN2, active compounds read low 1.08 | locus YPR119W, strain clb2, active compounds read low 0.992 | locus YPR141C, strain kar3, active compounds read low 0.992 | locus YPR163C, strain tif3, active compounds read low 1 | locus YPR167C, strain met16, active compounds read low 0.996 | strain wtn01, active compounds read low 1.01
